# Compound activity: PubChem, National Center for Advancing Translational Sciences (NCATS)
# HT1080-NT tox – kills 2HG-producing HT-1080-NT fibrosarcoma cells; HT-1080-NT fibrosarcoma viability, CellTiter-Glo ATP luminescence, 48 h; hit rate 1.6% among 360,000; AID 686970; Potency, µM (series often up to 46.1 µM), for inactives: at the top dose activity, negative = less viability, actives largely listed as cytotoxic;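 note: NT is the 2HG producing partner of a matched IDH1 knockdown line; potency is the fitted concentration of half-maximal effect; 0% = DMSO-treated cells and -100% = media-only wells without cells; nearly all actives have a fitted effect of over 55% in size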
#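 Fibrosarcoma NT cells, 750 per well in 5% FBS RPMI, were exposed to compound for 48 hours. Viability: CellTiter-Glo luminescence.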
# IL1B secr inh – inhibitors of inflammasome signaling (IL-1 beta secretion); THP-1 LPS/ATP IL-1B secretion, AlphaLISA, 16 h; stronger effect = lower value; activity change, % at 57.5 µM; hit rate 4.7% among 360,000; AID 743279; in the data active = activity change below about -50%; inconclusive = mostly about -30% to -49%
#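 Secreted IL-1B measured by AlphaLISA bead assay after 16 h compound exposure of THP-1 cells; compounds (final up to 57.5 uM) added 1 h before LPS (250 ng/mL) and ATP (1.25 mM) stimulation; lower signal means less secretion.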
# DT40 TDP1 CPT – DT40-hTDP1 cell growth loss with CPT; chicken DT40 Tdp1-/-;hTDP1 cells + 20 nM CPT, ATP luminescence, 48 h; Potency, µM (titrated, usually from 46.2 µM), without a hit: at the top dose activity change, negative = growth inhibition, hits mostly inhibitors; hit rate 12% among 420,000; note: potency is the fitted concentration of half-maximal effect; nearly all actives have a fitted effect of over 55% in size
#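 Chicken DT40 Tdp1-/- cells stably complemented with human TDP1 were seeded at 400 cells/well in medium containing 20 nM camptothecin, exposed to pin-transferred compounds, and grown at 37 °C for at least 48 hr. Viability was read as ATP luminescence.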
# HT1080 IDH1KD tx – toxicity to HT-1080 IDH1 knockdown cells (counter line); HT-1080 IDH1 knockdown viability, ATP luminescence, 48 h; Potency, µM (series often up to 46.1 µM), without a hit: at the top dose activity, negative = toxicity, actives largely listed as cytotoxic; hit rate 2% among 360,000; AID 686971;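 note: potency is the fitted concentration of half-maximal effect; 0% = DMSO wells and -100% = cell-free medium wells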
#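 Cytotoxicity counter-line: IDH1KD HT-1080, 48 h, CellTiter-Glo. Curves classed by r2, magnitude and activity.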
# TDP1 cell noCPT – qHTS for Inhibitors of human tyrosyl-DNA phosphodiesterase 1 (TDP1): qHTS in cells in absence of CPT; DT40 Tdp1-/- hTDP1 cells, no CPT, ATP luminescence, 48 h; hit rate 15% among 420,000; Potency, µM (top dose mostly 46.2 µM), inactives show top-dose activity change, negative = growth inhibition, hits mostly inhibitors; note: potency is the fitted concentration of half-maximal effect; nearly all actives have a fitted effect of over 55% in size
#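 Seeded 400 DT40-hTDP1 cells/well (vehicle DMSO, no 20 nM CPT); pinned compounds; ≥48 hr at 37 °C; CellTiter-Glo luminescence as viability measure.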
# Starred values were filed as active, the others as inactive; i = inactive; ? = inconclusive; / = no result shown; [ ] = remark or other dose. The list is not random: actives were taken first. Their share in the collection is about 19%. Unless noted, calls come from the whole dose curve; as a rule, active = well fitted curve in the direction sought with a large enough effect; inconclusive = small, poorly fitted or top-dose-only effect, or another doubt; inactive = no such curve, though single readings can be large; an effect the other way counts as inactive or inconclusive. Unless noted, % is set by controls: 0 for no effect and ±100 for the full control effect.
SMILES,HT1080-NT tox,IL1B secr inh,DT40 TDP1 CPT,HT1080 IDH1KD tx,TDP1 cell noCPT
Cc1ccc2nc(Nc3nc(C)cc(-c4ccccc4)n3)[nH]c(=O)c2c1,-3%,-2,21µM*,18%,15µM*
CC(C)c1nn2c(=O)cc(COC(=O)c3ccccc3NC(=O)c3cccc(Cl)c3)nc2s1,/,/,16µM*,/,18µM*
COc1ccc(CCNC(=S)Nc2cc(C)ccc2C)cc1,-5%,-8,?,-4%,?
Cc1ccc2nc(-c3ccc(NC(=O)COC(=O)c4ccc(Br)o4)cc3)sc2c1,?,28,?,?,?
COc1cc(/C=N/Nc2ccc(C(F)(F)F)cn2)cc(OC)c1O,?,-13,?,?,18µM*
O=C(NNc1nc2ccc(F)cc2s1)c1cccc(F)c1,?,35,12µM*,15µM*,?
CC(C)(CNC(=O)COc1ccccc1Cc1ccccc1)N1CCOCC1,-16%,-59*,?,-17%,?
Cc1cc2n(n1)C(c1cccs1)Nc1ccccc1-2 (centres undefined),7%,-2,-5%,-2%,-10%
COc1ccc(C(=O)Nc2ncnc3nc[nH]c23)cc1,/,/,-5%,/,-8%
COc1ccc(-c2cc(C(=O)NCc3ccc(F)cc3)c3c(-c4ccc(F)cc4)[nH]nc3n2)cc1OC,/,/,16µM*,/,18µM*
O=C(Cc1c(F)cccc1Cl)NNC(=O)c1ccncc1,10%,7,3%,9%,9%
COC(=O)c1cc(NC(=O)c2c(-c3c(Cl)cccc3Cl)noc2C)ccc1N1CCOCC1,5%,3,-24%,-1%,-23%
OC(Cc1ccccc1Br)c1ncc(-c2ccc(Cl)cc2)[nH]1 (centres undefined),?,-4,?,21µM*,?
Cc1ccc(NC(=O)C(C)N2CCCc3ccccc32)cc1S(=O)(=O)N1CCOCC1 (centres undefined),-1%,-7,-88%,-5%,6.5µM*
CCCc1nn2c(=O)cc(COC(=O)c3cccs3)nc2s1,/,/,-29%,/,?
COc1ccc(C)cc1NC(=O)COC(=O)c1c(C)nn(-c2ccccc2)c1C,-7%[9.24 µM],-4,21µM*,-12%,12µM*
COc1ccc(NS(=O)(=O)c2cccc(NC(=O)COc3ccccc3[N+](=O)[O-])c2)cc1,0%,0,?,-1%,?
COc1ccc(C(CNC(=O)CCNC(=O)c2ccccc2OC)N2CCCC2)cc1 (centres undefined),10%,-10,-9%,10%,-12%
Cc1ccc(-c2cc(C(=O)Nc3ccccn3)c3ccccc3n2)o1,3%,-24,?,-4%,23µM*
CCOC(=O)N1CCN(c2ccc(C(=O)CC)cc2F)CC1,6%,3,?,6%,?
Cc1cc(=O)n2c3ccccc3n(C)c2n1,26%,-11,22%,-2%,8%
O=C(Nc1ccc(C(=O)N2CCOCC2)cc1)c1cc(-c2cccnc2)nc2ccc(Cl)cc12,-7%,?,1.8µM*,-20%,2.1µM*
CC(C)Oc1ccc(Br)cc1/C=N\NC(N)=S,-17%,-27,?,-11%,16µM*
O=C1N(Cc2cccc(Cl)c2)C[C@@H]2C[C@@H](c3ccc4nonc4c3)N3CCC[C@@]123,-22%,-29,?,-22%,18µM*
COc1ccc(CCNC(=O)CCCCCNc2nc(=S)[nH]c3ccccc23)cc1OC,-3%,-9,?,-5%,18µM*
SMILES,HT1080-NT tox,IL1B secr inh,DT40 TDP1 CPT,HT1080 IDH1KD tx,TDP1 cell noCPT
CCOc1ccc(NC(=O)CSc2nnc(C)n2C2CC2)cc1S(=O)(=O)N1CCCC1,1%,11,-16%,0%,3%
Cc1ccc(OCCN2CCC2(C)C(=O)NCc2cccc3ccccc23)cc1 (centres undefined),?,-11,?,?,?
Cc1ccc2nc(N3CCN(C)CC3)c(C=O)c(=O)n2c1,4%,-12,7%,25%,1%
CCc1ccc(NC(=O)c2ccc(NC(=O)C3CCCO3)cc2)cc1 (centres undefined),-8%,11,3%,0%,-22%
COc1ccc(CNC(=O)CSc2nc(-c3ccc(OC)cc3)cc(C(F)(F)F)n2)cc1,/,/,-20%,/,-17%
O=C(N/N=C/C(Cl)=C/c1ccccc1)c1ccccn1,8%,-57*,?,7%,?
Cc1ccc(-n2c(/C=C/c3c(C)n(C)c4ccccc34)nc3ccccc3c2=O)cc1,/,/,2%,/,-15%
Cc1ccc(-c2noc(CN(C3CCCCC3)S(=O)(=O)c3ccc(C)cc3)n2)cc1,/,/,13µM*,/,10µM*
CCN(CC)C(=O)c1cccc(-c2csc(C(C)(O)c3ccc(F)c(F)c3)n2)c1 (centres undefined),?,-8,?,?,21µM*
Cc1ccc(O)c(C(=O)c2cnc3c(c2)c(=O)n(C)c(=O)n3C)c1,16%,26,?,7%,?
NC(=O)c1cc(S(=O)(=O)N2CCOCC2)cs1,3%,17,0%,-7%,-9%
O=C(Cn1cnc([N+](=O)[O-])n1)N/N=C/c1ccccc1O,?,166,16µM*,?,16µM*
COc1ccc(-c2nc(Cn3c(SCc4ccccc4F)nc4ccncc43)c(C)o2)cc1,-22%,3,?,?,15µM*
COC(=O)Cc1ccc(NC(=S)NCc2ccccc2OC)cc1,15%,10,?,16%,?
O=C1COc2ccc(C(=O)CSc3nc4ccccc4c(=O)n3-c3ccc(Cl)c(Cl)c3)cc2N1,0%,84,23µM*,1%,?
Cc1cc(C)cc(NC(=S)N2CCN(c3ncc(C(F)(F)F)cc3Cl)CC2)c1,12%,7,?,16%,?
COc1ccccc1CNC(=O)c1cnc2sc(N3CCCCC3)nn2c1=O,/,/,?,/,23µM*
